# Compound activity (PubChem)
# An excerpt weighted towards active compounds, which were near 5.9% of everything screened.
# TrxR1 inh = inhibitors of rat thioredoxin reductase 1 | recombinant rTrxR1, NADPH fluorescence consumption, selenite substrate | 390,000 tested, 1% active | AID 588453 | Potency, µM (doses to about 114 µM), inactives show top-dose activity change, negative = inhibition, actives largely listed as inhibitors | O89049; note: potency is the fitted concentration of half-maximal effect; nearly all actives have a fitted effect of over 65% in size
#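 Rat TrxR1 (90 nM in the dispensed reagent) was pre-reduced with 400 uM NADPH for 5 min at room temperature, then incubated with compound for 15 min. After 400 uM selenite was added, NADPH fluorescence (Ex 340/Em 450 nm) was followed for 8 min.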
# FBPA coupling cs = counter-screen for Giardia aldolase inhibitors: coupling enzyme system. coupling enzyme system counterscreen, AmpLite Red fluorescence. activity change, negative = inhibition, % at 58.2 µM, hits read low. 290,000 tested, 0.67% active. AID 2472; in the data active = activity change below about -30%
#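 Coupling enzymes only (glyceraldehyde-3-phosphate) + compound, at 57.5 uM final, 10 min RT; add substrate/coupling/AmpLite Red mix, 20 min RT; fluorescence ex 525/em 598 nm. Actives flag coupling-system interference.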
# RORg inh = blocks mouse ROR gamma transcriptional activity. P51450. Drosophila S2 Gal4-RORgamma UAS-luciferase reporter, 20 h. Potency, µM (top dose mostly 53.6 µM), for the others: top-dose activity change, negative = inhibition, hits mostly inhibitors. 310,000 tested, 5.4% active. AID 2551; note: potency is the fitted concentration of half-maximal effect; nearly all actives have a fitted effect of over 60% in size
#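 In this cell-based reporter format, copper sulfate (700 uM final) drives Gal4–ROR gamma fusion expression from a metallothionein promoter in Drosophila Schneider cells; compounds preincubated 1 hr, reporter read after 20 hr at ambient temperature.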
# GALK inhibitor = blocks human galactokinase activity; 270,000 tested, 0.007% active; Potency, µM (highest dose often 57.5 µM), without a hit: at the top dose activity change, negative = inhibition, usual class: inhibitors; Purified GALK, Kinase-Glo residual ATP luminescence; AID 1868; note: potency is the fitted concentration of half-maximal effect
# Target sequence (P51570 whole entry, looked up): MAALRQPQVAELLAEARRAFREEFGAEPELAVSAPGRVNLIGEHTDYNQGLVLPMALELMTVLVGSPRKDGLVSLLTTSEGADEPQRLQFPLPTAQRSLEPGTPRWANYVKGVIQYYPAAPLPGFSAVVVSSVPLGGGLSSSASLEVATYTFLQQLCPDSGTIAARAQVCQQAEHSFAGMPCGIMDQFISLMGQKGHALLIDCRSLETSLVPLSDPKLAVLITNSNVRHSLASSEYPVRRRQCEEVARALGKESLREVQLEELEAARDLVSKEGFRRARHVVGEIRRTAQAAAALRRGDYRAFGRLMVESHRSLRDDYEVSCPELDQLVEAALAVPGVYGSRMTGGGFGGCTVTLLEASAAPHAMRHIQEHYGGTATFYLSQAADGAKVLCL
#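 GALK at 5 nM final was combined with compound, 35 uM ATP and 100 uM galactose in HEPES pH8.0 with MgCl2 and DTT. The reaction ran one hour at room temperature before luminescent ATP detection.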
# VP16 counter = Gal4-VP16 reporter inhibition counter-screen; 310,000 tested, 3.5% active; Drosophila S2 Gal4-VP16 UAS-luciferase, luminescence, 20 h; Potency, µM (highest dose often 53.6 µM), without a hit: top-dose activity, negative = inhibition, hits mostly inhibitors;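 note: Gal4-VP16 expression switched on by copper sulfate through the metallothionein promoter; potency is the fitted concentration of half-maximal effect; nearly all actives have a fitted effect of over 50% in size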
# TrxR1 substrate = rat thioredoxin reductase 1 substrate activity; purified TrxR1 substrate turnover, NADPH consumption readout; Potency, µM (doses to about 114 µM), for inactives: at the top dose activity change, negative = substrate turnover; 390,000 tested, 0.01% active; AID 588456; note: potency is the fitted concentration of half-maximal effect; nearly all actives have a fitted effect of over 50% in size
#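 Rat TrxR1, dispensed at 90 nM, was prereduced with 400 uM NADPH (final) for 5 min at ~22 deg C, then incubated with compound 15 min before 400 uM selenite. A first-read NADPH fluorescence drop versus no-compound background flagged substrates.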
# The depositor's hits bear a star; i = inactive; u = inconclusive; x = not tested or not shown; [ ] = another dose, or the depositor's remark. Unless noted, calls come from the whole dose curve; as a rule, active = well fitted curve in the direction sought with a large enough effect; inconclusive = small, poorly fitted or top-dose-only effect, or another doubt; inactive = no such curve, though single readings can be large; an effect the other way counts as inactive or inconclusive. % is set by controls: 0 for no effect and ±100 for the full control effect.
SMILES,TrxR1 inh,FBPA coupling cs,RORg inh,GALK inhibitor,VP16 counter,TrxR1 substrate
CCc1nnc(NC(=O)c2ccc(OC)cc2OC)s1,23%,-2,6.3µM*,0%,10µM*,6%
COc1cccc(C(=O)NC(=S)Nc2ccc(Cl)cc2C(=O)O)c1,21%[0.0914 µM],-1,10µM*,4%,7.1µM*,19%
Cc1c(C(=O)NC(=S)Nc2ccc(N3CCOCC3)cc2)cccc1[N+](=O)[O-],-7%[57.1 µM],0,8.9µM*,-4%,-14%,1%[57.1 µM]
Cc1ccc(C)c(-n2c(-c3csc(C)c3C)n[nH]c2=S)c1,-30%,3,u,1%,5µM*,-10%
Cc1cccc(/C(N)=N/OC(=O)c2cccnc2)c1,-17%,-29,8.9µM*,6%,u,-10%
COc1ccccc1Nc1nc(N)nc(CSC(=S)N2CCCCC2C)n1 (stereo unspecified),8%[57.1 µM],0,7.9µM*,0%,7.1µM*,-6%
NS(=O)(=O)c1ccc(NC(=S)N2CCN(c3ccccc3Cl)CC2)cc1,0%,2,u,0%,-11%,-6%
Clc1ccc(CCNc2nc3ccccc3s2)cc1,-10%,1,11µM*,3%,2%,-8%
CCn1ccnc1CN(C)Cc1cn(C)nc1-c1ccccc1F,4%,1,u,-1%,-6%,2%
CC1CN(C(=S)NC(=O)c2ccc(Cl)cc2)CC(C)O1 (stereo unspecified),5%,x,1.6µM*,-2%,0.79µM*,2%
CC(c1ccccc1)C1C(C#N)=C(N)OC2=C1C(=O)CC(C)(C)C2 (stereo unspecified),3%,4,u,2%,4%,4%
CCOC(=O)C(C(C)=O)=C1SC2CS(=O)(=O)CC2S1 (stereo unspecified),-6%,7,1%,7%,-6%,0%
O=C(CSc1ccc(-c2ccco2)nn1)NCc1ccc(Cl)cc1,28µM*,1,19%,0%,-7%,1%
S=C(Nc1ccccc1)Nc1nc2ccccc2n1CCOc1ccc(Br)cc1,-19%,-1,1.8µM*,0%,2.2µM*,-7%
O=[N+]([O-])c1cc(Cl)cc(/C=N/NC(=S)Nc2ccc(S(=O)(=O)N3CCOCC3)cc2)c1O,79µM*,1,-28%,-6%,1%,-7%
CC(C)COc1ccc(CNC(=S)Nc2ccccc2)cc1Cl,12%,0,5µM*,-5%,13µM*,2%
FC(F)(F)c1cccc(NC(=S)NNC(=S)Nc2ccc(Cl)cc2)c1,x,-2,16%,x,-18%,x
Cc1ccc2nc(N/N=C/c3ccco3)cc(C)c2c1,u,-8,6.3µM*,0%,u,-11%
CCOc1cccc(C(=O)NC2=NCCS2)c1,5%[57.1 µM],-1,u,1%,-28%,-9%
CCOC(=O)N1CCN(C(=O)c2c[nH]c3ccc(S(=O)(=O)N(C)c4ccc(OCC)cc4)cc3c2=O)CC1,16%,x,8%,-2%,17%,3%
O=C(O)c1ccc(N/N=C/c2ccc(-c3ccccc3Cl)o2)cc1,-5%,2,u,-9%,u,3%
O=C(CSCc1ccc(Cl)cc1)N/N=C/c1ccccc1,-17%,-37*,9%,-3%,-7%,-10%
O=C(Nc1nccs1)c1cc(Cl)ccc1[N+](=O)[O-],-13%,-2,13µM*,1%,u,-13%
O=C(NCc1ccccn1)C(=O)Nc1nc(-c2ccccc2)cs1,30%,0,10µM*,-1%,u,11%
CCN(CC)CCN(C(=O)CCS(=O)(=O)c1ccccc1)c1nc2cc(C)cc(C)c2s1,14µM*,-2,20µM*,0%,-29%,12%
SMILES,TrxR1 inh,FBPA coupling cs,RORg inh,GALK inhibitor,VP16 counter,TrxR1 substrate
CC(=O)OCCc1[nH]c2ccccc2c1C,-25%,2,-4%,x,-8%,-9%
CC(C)C[C@H](NC(=O)c1nc[nH]c1C(=O)NCCNC(=O)OC(C)(C)C)C(=O)CNCCNC(=O)c1[nH]cnc1C(=O)N[C@@H](C)C(=O)OC(C)(C)C,27%[57.1 µM],x,x,x,x,-4%[57.1 µM]
CN(C)CCN(C)Cc1ccccc1Sc1cccc2ccccc12,-26%,1,-41%,1%,-13%,-16%
Cn1c(Cl)c(/C=N/OC(=O)c2ccccc2Cl)c2ccccc21,29%[57.1 µM],0,0%,-2%,-8%,-18%
Cc1ccc2[nH]c(C(=O)Nc3ccc(F)cc3)cc2c1,36%,2,10µM*,7%,16%,9%
Cc1c(CC(=O)NCc2ccc(F)cc2)c(=O)oc2cc(O)c(Cl)cc12,79µM*,x,x,x,x,893%
c1ccc(C(Cc2nc(-c3ccncc3)no2)c2ccccc2)cc1,-2%,0,u,1%,10µM*,-7%
CC(=O)C1C(c2ccc([N+](=O)[O-])cc2)c2c(noc2C)CC1(C)O (stereo unspecified),12%[57.1 µM],3,1%,-1%,-11%,6%[57.1 µM]
N/C(=N\OC(=O)Cc1ccccc1)c1ccccn1,-8%,-1,-1%,-2%,10%,12%[57.1 µM]
Cc1ccc2nc(Cl)c(C3CC(c4ccco4)=NN3S(C)(=O)=O)cc2c1 (stereo unspecified),u,2,-1%,5%,9%,6%
CC(C)CC(=O)NC(=S)Nc1ccc(NC(=O)c2ccco2)cc1,u,-2,13µM*,x,-15%,-10%
CCc1nnc(NC(=O)c2ccc(S(=O)(=O)N(CC)CC)cc2)s1,7%[57.1 µM],7,-39%,-3%,u,-2%[57.1 µM]
CNc1cc(C)nc(-n2nc(C)cc2C)n1,-2%[57.1 µM],0,0.63µM*,1%,2.5µM*,11%
O=[N+]([O-])c1ccc(S(=O)(=O)NCc2nc3cccnc3n2Cc2ccccc2Cl)cc1,-1%[57.1 µM],x,x,x,x,-3%[57.1 µM]
CCS(=O)(=O)c1ccc(N=Nc2ccc(O)c3ncccc23)c(OC)c1,11%[57.1 µM],-2,7.1µM*,1%,16µM*,3%[57.1 µM]
O=C(N/N=C/c1ccc(-c2cccc(C(F)(F)F)c2)o1)c1ccccc1O,-15%,-1,0.28µM*,5%,0.56µM*,-3%
CCCCn1c(N)c(N(CC(C)C)C(=O)CCCn2c(=O)oc3ccccc32)c(=O)[nH]c1=O,1%,x,x,x,x,-7%[57.1 µM]
CCOc1ccccc1C1C(C#N)=C(N)SC(N)=C1C#N,-58%,-31*,-30%,-2%,u,-4%[57.1 µM]
FC(F)Oc1ccc(NC(=S)NCc2ccccc2)cc1Cl,2%,1,14µM*,-2%,u,0%
